A selection: hits, their analogues and other compounds. The true share with any hit is near 0.78%.
PKA-R1A act: activates the PKA-R1A holoenzyme complex. P00514+P68181. PKA-R1A dissociation, Cy5-IP20 fluorescence polarization; scaled: DMSO 0%, 113 µM cGMP 100%. activation, % at 11.4 µM. AID 504707. 340,000 tested, 0.083% active;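 active means percent activation above the mean of all tested compounds plus 3 SD, cut at about 19% in these data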;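 further: higher means more PKAc released from R1A so a rise in polarization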
V-ATPase pH: regulators of yeast V-ATPase proton transport | S. cerevisiae, pHLuorin cytosolic pH fluorescence | response, % at 10 µM | 350,000 tested, 0.37% active | AID 504577; in the data active means response mostly above about 7.3%, no sharp cut-off; inactive means mostly below about 5.4%; further: actives read high
PolyA inhibitor: inhibitors of polyadenylation in S. cerevisiae; 300,000 tested, 0.02% active; S. cerevisiae SKY197-pL101 polyadenylation reporter, beta-gal luminescence; efflux-impaired pdr1/pdr3 knockout yeast; score 100 = 6 SD above DMSO; activity score, % at 12 µM;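 active means lowest replicate activity score at least 50, where 100 means six control SD above control mean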;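 further: yeast exposed to compound for 9 h at 30 °C; higher score means more reporter readthrough which indicates perturbed polyadenylation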
JMJD2C inh: inhibitors of human GASC-1 (JMJD2C) demethylase; 330,000 tested, 0.069% active; inhibition, % at 2.35 µM; GST-JMJD2C(1-420) H3K9me3 demethylation, DELFIA europium; Q9H3R0;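 active means more than half of a compound's replicate wells show inhibition beyond 50%, single wells judged on their own value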;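 further: signal counts dimethyl H3K9 product captured on neutravidin plate; 0% = median of DMSO wells and 100% = 0.3 times that DMSO median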
Yeast superoxide: lowers age-related superoxide in aged yeast cells; superoxide response (% of plate mean), % at 10 µM; S. cerevisiae aged cells, superoxide DHE fluorescence; active compounds read low; 330,000 tested, 0.18% active; AID 2690;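 active means superoxide response under a set limit, about three screen SD below normal, cut at about 65% in these data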;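 further: yeast aged for seven days with compound at 30 °C before DHE staining; 100% = average MFI of all compound-treated wells on the plate with controls excluded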
PKA-R2B activ: activators of human PKA-R2B complex. P22694+P31323. PKA-R2B holoenzyme dissociation, Cy5-IP20 fluorescence polarization; R2B truncated from residue 108, S112A mutant; 0% DMSO only, 100% 113 µM cGMP. activation, % at 11.4 µM. 340,000 tested, 0.079% active;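 active means activation above a cutoff set at the mean over all compounds plus 3 SD, cut at about 18% in these data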;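 further: higher means more holoenzyme dissociation and a rise in polarization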
Target sequence (P31323 whole entry, looked up, other chains not shown, the tested form may be a part): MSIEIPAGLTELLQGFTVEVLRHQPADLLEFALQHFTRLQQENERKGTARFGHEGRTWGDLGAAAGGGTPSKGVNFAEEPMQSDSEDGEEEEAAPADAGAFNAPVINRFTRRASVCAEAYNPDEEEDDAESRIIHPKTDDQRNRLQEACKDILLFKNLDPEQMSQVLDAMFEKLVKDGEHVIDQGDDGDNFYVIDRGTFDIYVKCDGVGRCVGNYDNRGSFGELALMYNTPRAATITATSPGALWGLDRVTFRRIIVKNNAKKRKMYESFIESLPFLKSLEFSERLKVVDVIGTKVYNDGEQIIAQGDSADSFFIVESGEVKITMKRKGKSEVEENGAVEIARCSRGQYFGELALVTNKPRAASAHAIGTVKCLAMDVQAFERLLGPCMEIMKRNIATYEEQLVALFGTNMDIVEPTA
Numbers without * were called inactive; / = not tested or not shown.

SMILES	PKA-R1A act	V-ATPase pH	PolyA inhibitor	JMJD2C inh	Yeast superoxide	PKA-R2B activ
COc1ccc(N2CC(NC(=O)c3ccc4ccccc4c3)CC2=O)cc1OC (stereo not given)	-6.3	-0.9	-9.8	-5.7	93.2	4.4
O=C(CSC(=S)N1CCCC1)c1cc(Br)cc(Br)c1O	/	/	10.7	57.8*	95.7	/
O=C(c1ccc(OCC2CCCO2)cc1)N1CCc2ccccc2C1 (stereo not given)	-9.6	-0.1	3.7	198.3	101.6	-4.4
O=C(OCc1c(F)cccc1Cl)c1cnccn1	14.5	-1.8	-7.3	6.4	99.2	-1.8
C#C[C@]1(O)CC[C@H]2[C@@H]3CCC4=CC(=O)CC[C@@H]4[C@H]3CC[C@@]21C	15.0	24.7*	-4.4	6.1	97.3	-5.4
Cc1cc(Cl)ccc1C(=O)C1CCCN(C(=O)c2cccnc2C)C1 (stereo not given)	1.1	-4.6	-0.2	1.9	75.6	-0.2
COc1cc(C(=O)NNC(=O)C2CC2)cc(OC)c1OC	2.4	-5.7	-7.1	-14.4	86.4	-4.2
O=c1cc(-c2ccc(Cl)cc2)oc(=O)[nH]1	3.7	5.2	6.4	8.6	101.4	15.7
Cc1ccc(CNc2ccc(N3CCOCC3)cc2)cc1	-6.0	11.3*	-3.2	6.3	93.9	2.5
CC(=O)N1CCN(c2ccc(NS(=O)(=O)c3ccc(C)cc3)cc2)CC1	5.5	1.4	-4.3	7.0	85.4	-2.5
CCOC(=O)c1cc([N+](=O)[O-])c([N+](=O)[O-])cc1NC(C)=O	0.7	14.6*	-96.9	4.4	94.3	9.7
O=C(O)c1ccc2c(=O)n3c(nc2c1)/C(=C/c1ccccc1Br)CC3	4.5	2.1	14.1	2.5	95.4	-10.5
CCn1nnnc1SCC(=O)N1CCCc2ccccc21	3.3	24.1*	1.7	-5.4	93.6	-11.4
COc1ccc2nc(N3CCCC3)c(C#N)cc2c1	6.2	11.4*	-17.9	47.3	96.0	-0.5
C[C@@H]1COC(=O)[C@@H](CC(=O)OC(C)(C)C)C/C=C\C[C@@H](CC(=O)NCCO)C(=O)N1	-6.9	0.8	/	/	105.2	-6.2
COc1ccccc1CC(NC(C)=O)C(=O)NC1CCN(C(=O)c2ccc([N+](=O)[O-])cc2)CC1 (stereo not given)	2.9	0.9	-0.9	7.4	96.6	-7.9
O=C(O)/C=C/c1cn(-c2ccccc2)nc1-c1cc2ccccc2oc1=O	-7.9	-3.4	5.6	-7.4	61.2*	-8.8
COc1ccccc1C(=O)COC(=O)CN1C(=O)c2ccccc2C1=O	-9.3	-0.4	13.6	-5.1	97.8	-1.2
Cc1[nH]c2ccccc2c1/C=C/c1cc[n+](C)cc1	-2.5	13.0*	-12.7	-24.3	/	-3.8
O=C(COc1ccccc1F)NNC(=O)Cc1ccc(S(=O)(=O)N2CCOCC2)s1	-6.3	4.3	0.6	-3.2	97.2	-0.7
Cc1cc(C)c(NC(=O)CNC(=O)c2cc(C3CC3)nn2-c2ccccc2)c(C)c1	2.2	-1.0	/	-5.6	104.2	-0.6
O=C(N/N=C/c1ccccc1[N+](=O)[O-])c1ccc2c(c1)OCCO2	-5.2	-0.5	6.6	-9.5	105.9	-3.2
COc1ccc(C(=O)O/N=C(\C)c2cnccn2)cc1	2.7	1.5	3.1	57.0*	82.6	1.4
COc1cc(OC)cc(C(=O)Nc2ccc(-n3cnnn3)c(C)c2)c1	0.6	6.7	11.8	88.8*	91.9	7.7
O=S(=O)(NCCNS(=O)(=O)c1ccc(F)cc1)c1ccc(F)cc1	-6.2	-0.8	11.7	-9.3	111.4	1.8
SMILES	PKA-R1A act	V-ATPase pH	PolyA inhibitor	JMJD2C inh	Yeast superoxide	PKA-R2B activ
Cc1ccc(N(CC(=O)NCc2ccccc2)C(=O)CCC(=O)Nc2ccccn2)cc1	2.9	0.3	10.2	-3.1	96.3	-2.2
COc1cccc2cc(-c3nc4ccccc4o3)c(=O)oc12	-0.9	2.9	102.7*	13.4	68.2	-5.6
COC(=O)c1ccccc1OCCCN(C)C	-4.8	2.5	3.2	11.6	93.5	13.2
O=C(COC(=O)CN=C1NS(=O)(=O)c2ccccc21)Nc1ccccc1OC(F)F	0.1	14.7*	16.4	3.4	86.3	-6.6
COc1cc(OC)cc(C(=O)OCC(=O)Nc2nnc(-c3ccccc3)o2)c1	12.0	-3.3	/	/	/	6.1
O=C1[C@H]2[C@@H](c3ccc(F)cc3)N3C(=O)N(c4ccc(Br)cc4)C(=O)[C@@]3(Cc3ccc(Cl)cc3)[C@H]2C(=O)N1C1CCCCC1	-2.4	11.8*	18.6	-3.9	95.2	-7.3
CC(C)NC(=O)N(C)C[C@H]1Oc2ccc(NS(=O)(=O)c3ccccc3)cc2C(=O)N([C@H](C)CO)C[C@H]1C	-4.5	-5.4	/	54.0*	99.5	-2.2
CC1(C)N=C(c2cccc(F)c2)C(=O)N1	5.0	19.5*	8.7	14.8	94.6	-4.6
CCN(C[C@H]1N[C@@](C)(C(=O)OC)[C@H]2C(=O)N(C)C(=O)[C@@H]12)C(=O)Nc1ccccc1	-0.7	-0.1	/	54.5*	113.6	7.2
COCCNC(=O)c1c(N)sc2c1CCCC2	/	/	14.7	50.1*	96.5	/
Cn1c(CSCc2ccc(Cl)cc2)n[nH]c1=S	-1.4	0.2	-8.2	8.7	112.4	-5.9
COc1ccc(NC(=O)N(C)C[C@H]2Oc3c(NS(=O)(=O)c4cn(C)cn4)cccc3C(=O)N([C@H](C)CO)C[C@@H]2C)cc1	-5.3	-2.3	/	57.9*	98.5	4.9
N#Cc1cc(-c2ccccc2)nnc1Sc1ccccc1	2.9	8.6	33.7	101.6*	133.1	-3.0
Cc1c(NC(=O)COC(=O)C23CC4CC(CC(O)(C4)C2)C3)c(=O)n(-c2ccccc2)n1C	-7.9	-3.0	9.1	-0.1	77.9	2.2
FC(F)(F)c1cc(-c2ccccc2)nc(NCc2cccnc2)n1	-9.4	20.0*	7.9	-12.1	124.4	-8.0
O=C(Nc1nc(-c2cccc3ccccc23)cs1)c1ccc2c(c1)S(=O)(=O)c1ccccc1C2=O	0.7	20.7*	5.5	2.9	127.3	-6.4
